# Test results taken from PubChem BioAssay.
# Active and inactive are the calls of the source. Unless noted, the rule behind the calls is not given here.
# Legend:
# [1] = compound effects on lung adenocarcinoma cell viability – A549, calcein-AM fluorescence, 48 h, basal, profiling panel (AID 1162); settings: higher = more signal; note: test concentration not given here
# [2] = compound effects on differentiated 3T3-L1 adipocyte viability – cell-based, 3T3-L1 adipocytes, calcein-AM fluorescence, 48 h, basal, profiling panel (AID 1163); settings: 3T3-L1 adipocytes viability, higher = more signal; note: test concentration not given here
# [3] = compound effects on hepatocellular carcinoma cell viability – HepG2, calcein-AM fluorescence, 48 h, basal, profiling panel (AID 1164); settings: higher = more signal; note: test concentration not given here
# [4] = compound effects on multiple myeloma cell viability – MM1S, calcein-AM fluorescence, 48 h, basal, profiling panel (AID 1165); settings: higher = more signal;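 note: viability of MM1S multiple myeloma cells under basal unstimulated conditions; test concentration not given here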
# [5] = calcein-AM signal in unstimulated myeloma cells – cell-based, calcein-AM fluorescence, 48 h, PK04 Diversity Set, profiling panel (AID 1166); settings: RPMI8226 myeloma viability, higher = more signal;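 note: cells grown under basal conditions without added stimulus; test concentration not given here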
# [6] = JC-1 mitochondrial signal, unstimulated HepG2 cells – cell-based, JC-1 fluorescence, 24 h, 100 nL compound, profiling panel (AID 1167); settings: HepG2 mitochondrial potential, higher = more signal; note: test concentration not given here
# [7] = JC-1 mitochondrial signal, unstimulated adipocytes – cell-based, JC-1 fluorescence, 3T3-L1 adipocytes, 24 h, 100 nL compound, profiling panel (AID 1168); settings: JC-1 mitochondrial fluorescence, higher = more signal, called active from +8 up or from −8 down; note: test concentration not given here
# [8] = JC-1 mitochondrial signal, unstimulated myeloma cells – cell-based, JC-1 fluorescence, RPMI8226, 24 h, 100 nL compound, profiling panel (AID 1169); settings: JC-1 mitochondrial potential fluorescence, higher = more signal; note: test concentration not given here
# [9] = JC-1 mitochondrial signal, unstimulated MM1S myeloma – cell-based, JC-1 fluorescence, 24 h, 100 nL compound, profiling panel (AID 1170); settings: MM1S mitochondrial potential, higher = more signal; note: test concentration not given here
# [10] = resazurin metabolic signal in A549 cells – cell-based, resazurin fluorescence, 24 h, PK04 Diversity Set, profiling panel (AID 1171); settings: A549 viability, higher = more signal, called active from +8 up or from −8 down; note: test concentration not given here
# [11] = resazurin metabolic signal in HepG2 cells – cell-based, resazurin fluorescence, 24 h, PK04 Diversity Set, profiling panel (AID 1172); settings: HepG2 viability, higher = more signal; note: test concentration not given here
# [12] = budding yeast growth changes without added modifier – OD600, strain BY4716, 24 h, basal condition, primary screen (AID 1173); settings: S. cerevisiae BY4716 growth, OD600, 24 h; higher = more signal, called active from +8 up or from −8 down
# [13] = viability profiling in MM1S myeloma cells – cell-based, resazurin fluorescence, basal, 24 h, PK04 Diversity Set, profiling panel (AID 1174); settings: higher = more signal, called active from +8 up or from −8 down; note: test concentration not given here
# [14] = target: Dihydroorotate dehydrogenase (quinone), mitochondrial (Plasmodium falciparum (isolate 3D7)) (UniProt Q08210); test: inhibition of P. falciparum DHODH – biochemical, C-terminal His tag, absorbance 600 nm, primary screen (AID 1175); settings: PfDHODH enzyme, DCIP absorbance 600 nm; higher = more signal, called active from +8 up or from −8 down;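 note: recombinant parasite enzyme with a five histidine tag at its C terminus; test concentration not given here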
# [15] = inhibition of PAO1 biofilm formation – strain PAO1, LB-PBS medium, absorbance 600 nm, primary screen (AID 1176); note: test concentration not given here; settings: P. aeruginosa PAO1 growth/biofilm, A600, 12 h; higher = more signal
# [16] = growth modulation of vineyard yeast isolate – strain RM11-1a, OD600, basal, 24 h, primary screen (AID 1177);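 note: cultures grown under basal conditions with no added stressor; test concentration not given here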; settings: S. cerevisiae RM11-1a growth, OD600, 24 h; higher = more signal, called active from +8 up or from −8 down
# [17] = growth of efflux-deficient E. coli DRC39 – strain DRC39, OD650, 24 h, E. coli filamentation inducers, primary screen (AID 1178);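 note: growth measured as culture turbidity by optical density at 650 nm; test concentration not given here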; settings: E. coli DRC39 acrAB, higher = more signal, called active from +8 up or from −8 down
# [18] = growth of efflux-deficient E. coli DRC39 – strain DRC39, OD650, 48 h, E. coli filamentation inducers, primary screen (AID 1179);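 note: screen aims at cell division blockers that make cells filament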; settings: E. coli DRC39 delta-acrAB growth, higher = more signal, called active from +8 up or from −8 down
# [19] = viability profiling in RPMI8226 myeloma cells – cell-based, resazurin fluorescence, basal, 24 h, PK04 Diversity Set, profiling panel (AID 1180); settings: higher = more signal;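 note: RPMI8826 multiple myeloma cell line at 5000 cells per well; test concentration not given here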
# [20] = target: E3 ubiquitin-protein ligase XIAP (Homo sapiens) (UniProt P98170); test: small molecules binding XIAP protein – biophysical, small-molecule microarray, fluorescence 635 nm, primary screen (AID 1181); settings: higher = more signal;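 note: score merges 667 nm emission and signal to noise over triplicate slides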
# Sequence of E3 ubiquitin-protein ligase XIAP (Homo sapiens) (P98170 whole entry, looked up): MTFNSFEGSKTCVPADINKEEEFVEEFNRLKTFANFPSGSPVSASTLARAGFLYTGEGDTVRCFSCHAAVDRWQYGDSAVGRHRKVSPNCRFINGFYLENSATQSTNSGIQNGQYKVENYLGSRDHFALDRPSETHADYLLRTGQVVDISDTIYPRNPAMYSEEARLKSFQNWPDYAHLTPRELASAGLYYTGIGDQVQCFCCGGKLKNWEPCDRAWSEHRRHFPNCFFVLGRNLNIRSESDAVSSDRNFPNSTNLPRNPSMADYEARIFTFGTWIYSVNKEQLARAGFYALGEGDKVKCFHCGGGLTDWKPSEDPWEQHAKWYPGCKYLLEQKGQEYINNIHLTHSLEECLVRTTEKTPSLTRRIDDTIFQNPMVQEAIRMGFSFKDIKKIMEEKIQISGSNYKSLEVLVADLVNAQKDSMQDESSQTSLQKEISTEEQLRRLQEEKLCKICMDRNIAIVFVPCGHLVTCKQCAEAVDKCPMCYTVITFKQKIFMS
# Sequence of Dihydroorotate dehydrogenase (quinone), mitochondrial (Plasmodium falciparum (isolate 3D7)) (Q08210 whole entry, looked up): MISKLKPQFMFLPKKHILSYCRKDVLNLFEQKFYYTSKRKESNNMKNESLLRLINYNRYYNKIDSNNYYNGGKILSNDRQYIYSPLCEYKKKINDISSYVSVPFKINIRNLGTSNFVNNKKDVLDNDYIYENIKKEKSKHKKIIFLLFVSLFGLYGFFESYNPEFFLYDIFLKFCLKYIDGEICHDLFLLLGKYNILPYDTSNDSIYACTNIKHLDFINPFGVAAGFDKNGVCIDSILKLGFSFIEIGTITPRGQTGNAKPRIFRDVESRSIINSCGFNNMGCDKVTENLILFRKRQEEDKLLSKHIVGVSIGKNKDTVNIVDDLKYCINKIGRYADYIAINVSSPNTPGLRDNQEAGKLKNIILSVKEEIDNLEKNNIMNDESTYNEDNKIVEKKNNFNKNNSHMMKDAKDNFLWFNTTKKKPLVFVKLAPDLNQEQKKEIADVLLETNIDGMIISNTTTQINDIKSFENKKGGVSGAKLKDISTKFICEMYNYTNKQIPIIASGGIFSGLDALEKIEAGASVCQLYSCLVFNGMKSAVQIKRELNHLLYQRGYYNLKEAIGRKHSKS
structure (smiles),measurement,setting,value
COC(=O)[C@@]1(Cc2ccccc2)[C@H]2c3cc(C(=O)N(C)C)n(Cc4nc5ccccc5[nH]4)c3C[C@H]2CN1C(=O)c1ccccc1,z-score,[1],0.173
same,z-score,[2],-0.232
same,z-score,[3],0.858
same,z-score,[4],-0.013
same,z-score,[5],-0.191
same,z-score,[6],-0.3
same,z-score,[7],0.385 (inactive)
same,z-score,[8],-0.303
same,z-score,[9],-0.701
same,z-score,[10],0.0716 (inactive)
same,z-score,[11],1.17
same,z-score,[12],-0.541 (inactive)
same,z-score,[13],-0.204 (inactive)
same,composite z-score,[14],-0.862 (inactive)
same,z-score,[15],0.92 (inactive)
same,z-score,[16],-0.706 (inactive)
same,z-score,[17],1.04 (inactive)
same,z-score,[18],0.0023 (inactive)
same,z-score,[19],-0.139
same,composite z-score,[20],0.0747
COCCOC(=O)N1C(=O)[C@@]2(c3cc(C#CCNC(N)=O)ccc31)[C@H](C(N)=O)[C@H]1C(=O)O[C@H](c3ccccc3)[C@H](c3ccccc3)N1[C@@H]2c1ccc(O)cc1,z-score,[1],1.05
same,z-score,[2],-0.142
same,z-score,[3],0.779
same,z-score,[4],0.394
same,z-score,[5],-0.896
same,z-score,[6],-0.507
same,z-score,[7],-0.0468 (inactive)
same,z-score,[8],-0.883
same,z-score,[9],0.326
same,z-score,[10],1.22 (inactive)
same,z-score,[11],0.296
same,z-score,[12],-0.156 (inactive)
same,z-score,[13],-0.477 (inactive)
same,composite z-score,[14],0.303 (inactive)
same,z-score,[15],1.01 (inactive)
same,z-score,[16],0.532 (inactive)
same,z-score,[17],0.769 (inactive)
same,z-score,[18],1.33 (inactive)
same,z-score,[19],-0.392
same,composite z-score,[20],-0.245
COC(=O)C(CC#Cc1ccc2c(c1)[C@]1(C(=O)N2)[C@H](C(=O)N2CCCCCCC2)[C@H]2C(=O)O[C@H](c3ccccc3)[C@H](c3ccccc3)N2[C@@H]1c1ccc(OCCO)cc1)C(=O)OC,z-score,[1],-0.369
same,z-score,[2],0.231
same,z-score,[3],0.0259
same,z-score,[4],-0.236
same,z-score,[5],0.164
same,z-score,[6],-0.738
same,z-score,[7],-2.32 (inactive)
same,z-score,[8],-1.04
same,z-score,[9],-1.44
same,z-score,[10],1.29 (inactive)
same,z-score,[11],0.883
same,z-score,[12],1.43 (inactive)
same,z-score,[13],0.229 (inactive)
same,composite z-score,[14],-1.22 (inactive)
same,z-score,[15],2.05 (inactive)
same,z-score,[16],0.415 (inactive)
same,z-score,[17],0.0679 (inactive)
same,z-score,[18],-0.878 (inactive)
same,z-score,[19],0.0283
same,composite z-score,[20],2.59
O=C1C2C=CC(C(O)c3ccccn3)N(Nc3ccc([N+](=O)[O-])cc3)C2C(=O)N1c1ccccc1 (stereo not given),z-score,[1],-0.264
same,z-score,[2],-0.723
same,z-score,[3],0.19
same,z-score,[4],-0.416
same,z-score,[5],-0.737
same,z-score,[6],-1.47
same,z-score,[7],-1.83 (inactive)
same,z-score,[8],-0.187
same,z-score,[9],-1.13
same,z-score,[10],-0.0475 (inactive)
same,z-score,[11],-0.534
same,z-score,[12],0.512 (inactive)
same,z-score,[13],-0.494 (inactive)
same,composite z-score,[14],0.128 (inactive)
same,z-score,[15],1.17 (inactive)
same,z-score,[16],-0.841 (inactive)
same,z-score,[17],-0.63 (inactive)
same,z-score,[18],-0.462 (inactive)
same,z-score,[19],-1.03
same,composite z-score,[20],0.359
COCCOC(=O)N1C(=O)[C@@]2(c3cc(C#CCNC(N)=O)ccc31)[C@H](C(=O)N1CCN(c3ncccn3)CC1)[C@H]1C(=O)O[C@H](c3ccccc3)[C@H](c3ccccc3)N1[C@@H]2c1ccc(O)cc1,z-score,[1],0.722
same,z-score,[2],-0.118
same,z-score,[3],0.568
same,z-score,[4],0.445
same,z-score,[5],1.17
same,z-score,[6],0.866
same,z-score,[7],-0.709 (inactive)
same,z-score,[8],-0.0604
same,z-score,[9],-0.564
same,z-score,[10],-0.824 (inactive)
same,z-score,[11],-0.203
same,z-score,[12],-0.171 (inactive)
same,z-score,[13],0.0034 (inactive)
same,composite z-score,[14],0.386 (inactive)
same,z-score,[15],1.13 (inactive)
same,z-score,[16],-0.34 (inactive)
same,z-score,[17],0.589 (inactive)
same,z-score,[18],1.15 (inactive)
same,z-score,[19],0.436
same,composite z-score,[20],-0.0129
CC(C)N1C(=O)[C@@]2(Cc3ccccc31)c1ccccc1C(=O)N(Cc1ccccc1)[C@H]2c1ccc(CO)cc1,z-score,[1],-0.128
same,z-score,[2],0.0609
same,z-score,[3],-0.112
same,z-score,[4],-0.436
same,z-score,[5],-0.617
same,z-score,[6],-0.0756
same,z-score,[7],-0.0814 (inactive)
same,z-score,[8],0.122
same,z-score,[9],0.687
same,z-score,[10],0.247 (inactive)
same,z-score,[11],-0.147
same,z-score,[12],2.07 (inactive)
same,z-score,[13],0.144 (inactive)
same,composite z-score,[14],-19.1 (active)
same,z-score,[15],0.338 (inactive)
same,z-score,[16],1.69 (inactive)
same,z-score,[17],0.367 (inactive)
same,z-score,[18],-0.665 (inactive)
same,z-score,[19],0.0769
same,composite z-score,[20],-0.337
COc1ccc([Si](C)(C)[C@@H]2[C@@H](CC(=O)N3Cc4ccccc4C[C@H]3CO)O[C@]3(C(=O)N(Cc4ccc(I)cc4)c4ccccc43)[C@H]2C)cc1,z-score,[1],-0.806
same,z-score,[2],0.62
same,z-score,[3],-0.435
same,z-score,[4],-1.98
same,z-score,[5],-0.588
same,z-score,[6],0.81
same,z-score,[7],0.124 (inactive)
same,z-score,[8],-0.531
same,z-score,[9],0.122
same,z-score,[10],-0.663 (inactive)
same,z-score,[11],0.454
same,z-score,[12],-0.0671 (inactive)
same,z-score,[13],-1 (inactive)
same,composite z-score,[14],0.312 (inactive)
same,z-score,[15],0.662 (inactive)
same,z-score,[16],2.33 (inactive)
same,z-score,[17],0.101 (inactive)
same,z-score,[18],-0.092 (inactive)
same,z-score,[19],-0.336
same,composite z-score,[20],0.262
C=CCOC(=O)[C@@H]1[C@H]2C(=O)O[C@H](c3ccccc3)[C@H](c3ccccc3)N2[C@H](c2ccc(OCCOC(=O)[C@H]3C[C@H]4C(=O)N[C@@H](CCCCN(C)C)C(=O)N4[C@H]3c3cccc(OCCO)c3)cc2)[C@@]12C(=O)Nc1ccccc12,z-score,[1],-0.555
same,z-score,[2],-0.453
same,z-score,[3],-0.113
same,z-score,[4],0.293
same,z-score,[5],-2.17
same,z-score,[6],-1.29
same,z-score,[7],-0.5 (inactive)
same,z-score,[8],-0.928
same,z-score,[9],-0.689
same,z-score,[10],0.64 (inactive)
same,z-score,[11],0.594
same,z-score,[12],0.756 (inactive)
same,z-score,[13],0.75 (inactive)
same,composite z-score,[14],0.0193 (inactive)
same,z-score,[15],-0.475 (inactive)
same,z-score,[16],0.237 (inactive)
same,z-score,[17],0.292 (inactive)
same,z-score,[18],0.352 (inactive)
same,z-score,[19],0.835
same,composite z-score,[20],-0.0102
CC(C)[Si](C#Cc1ccccc1)(O[C@H](c1ccccc1)c1cn(Cc2ccccc2)nn1)C(C)C,z-score,[1],-1.6
same,z-score,[2],-0.433
same,z-score,[3],-2.13
same,z-score,[4],-1.8
same,z-score,[5],-2.46
same,z-score,[6],-1.19
same,z-score,[7],0.24 (inactive)
same,z-score,[8],-0.425
same,z-score,[9],-0.0328
same,z-score,[10],-0.486 (inactive)
same,z-score,[11],-0.001
same,z-score,[12],-16.7 (active)
same,z-score,[13],0.141 (inactive)
same,composite z-score,[14],-1.03 (inactive)
same,z-score,[15],-0.571 (inactive)
same,z-score,[16],-0.282 (inactive)
same,z-score,[17],1.67 (inactive)
same,z-score,[18],0.79 (inactive)
same,z-score,[19],0.253
same,composite z-score,[20],-0.516
